Screen size: about 93,000 compounds; about 160 (0.17%) were called active. The sample as a whole holds a higher share of actives than the screen did. A number with no mark means an inactive call.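 How the source made its calls: active means cell count reduction exceeding the screen mean by over 5 SD, scaled to untreated wells per plate (cut at about 78% in these data); inactive means the rest.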

The nature of the assay: cytotoxicity in TNFa-stimulated HUVEC, primary screen, cytotoxicity control for VCAM1 expression modulator project, imaging, Hoechst nuclei count (AID 848).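 Further: cells counted after 24 h of TNF alpha exposure following the 1 h pretreatment.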 Conditions: HUVEC TNFalpha-stimulated, at 2 µM, active compounds read high.
For the compound `CC(C)c1ccc(/C=C/C(=O)NNC(=O)c2cccnc2)cc1`, the cell count reduction was -4.2%. To `Cc1ccc(C)c(NC(=O)C2Cc3ccccc3CN2C(=O)OCc2ccccc2)c1` (stereo not given) belongs -19.8%; to `O=C(CNC(=O)OCc1ccccc1)Oc1cc2oc(=O)cc(-c3ccccc3)c2cc1Cl`, 0%. To `Clc1ccc(-n2nnnc2CN2CCCCC2)cc1Cl` belongs -12.5%. With `O=C(NCc1cccnc1)c1cccnc1Sc1ccc(Cl)cc1` the figure was -20.6%; with `COC(=O)c1cccc(N(C(=O)c2ccco2)C(C(=O)NC2CCCC2)c2ccco2)c1` (stereo not given), 1.3%.

For the compound `COC(=O)c1ccc(C(=O)Nc2cc(Cl)ccc2Cl)cc1NC(=O)c1ccccc1C`, the cell count reduction was -7.7%. As to `COc1ccc(NS(=O)(=O)c2ccc(NC(=S)NC(=O)CC(C)C)cc2)cc1`, the cell count reduction is -22.5%. `Cc1ccc(NC(=O)CN2CCc3ccccc3C2)cc1`: the cell count reduction was -11.7%. With `CC(C)C(=O)Nc1cccc(NC(=S)NC(=O)C(c2ccccc2)c2ccccc2)c1` the figure was -31.2%; with `COc1ccc2c(Cl)c(C(=O)NCc3ccco3)sc2c1`, -12%; with `O=C1CCCC2=C1C(c1ccccc1)n1c(s/c(=C/c3cccc(F)c3)c1=O)=N2` (stereo not given), -15.2%.

Regarding `O=C(Cc1ccc2c(c1)CCCC2)Nc1ccccc1Cl`, the cell count reduction is 7.2%. With `COc1ccc(/C=C(\NC(=O)c2ccc(OC)c(OC)c2)C(=O)NCCc2c[nH]c3ccccc23)cc1` the figure was -3.8%; with `Cc1ccc(C2CC2C(=O)NN)cc1` (stereo not given), -10.3%; with `Cc1ccc(S(=O)(=O)N(CC(=O)N2CCc3ccccc3C2)c2cccc(Cl)c2)cc1`, 0%. To `CSc1nc2ccccc2cc1/C=C(\C#N)c1ccc(Cl)cc1Cl` belongs -9%; to `O=C(Nc1ccccc1)c1ccc2nsnc2c1`, 5.4%; to `Cc1cccc(N2CCN(S(=O)(=O)c3ccc4[nH]c(=O)c(=O)[nH]c4c3)CC2C)c1` (stereo not given), -4.3%. To `CC(=O)N1CCCc2cc(S(=O)(=O)CCC(=O)N3CCN(c4ccccc4)CC3)ccc21` belongs -22.4%; to `CCC(C)n1c(-c2cc(OC)c(OC)c(OC)c2)nc2nc3ccccc3nc21` (stereo not given), 5.6%. On to `CSc1cc(C)n(-c2ccccc2C)c(=S)c1C(C)=O`, for which the cell count reduction is -11.4%. Consider `CN(C)C(CNC(=O)CCCOc1ccccc1)c1ccco1` (stereo not given), for which the cell count reduction was -22.1%. To `COCCCNCC(=O)Nc1sc(C)c(C)c1C(=O)OC` belongs -27.9%.

As to `Cc1ccc(CNC(=O)CCNC(=O)Cn2ccc3ccccc3c2=O)cc1`, the cell count reduction was -15.5%.

The record behind these values is PubChem BioAssay AID848 (Columbia University Molecular Screening Center, 2007).
